Screens: PubChem, National Center for Advancing Translational Sciences (NCATS)
Hits are enriched below; roughly 11% of the tested compounds scored in any of these assays.
G9a block: qHTS Assay for Inhibitors of Histone Lysine Methyltransferase G9a; Histone-lysine N-methyltransferase EHMT2 (Homo sapiens), Q96KQ7; G9a H3K9 monomethylation, AlphaScreen, 2 h; Potency, µM (top dose mostly 102 µM), for inactives: top-dose activity, negative = inhibition, most hits filed as inhibitors; 350,000 tested, 8.8% active; AID 504332, 2011; note: potency is the fitted concentration of half-maximal effect; % is set by controls: 0 for no effect and ±100 for the full control effect; nearly all actives have a fitted effect of over 75% in size
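G9a (20 nM) was preincubated 15 min with compound, then reacted 2 h at room temperature with 500 nM biotin-H3K9 peptide and 20 µM SAM. Monomethyl-H3K9 detected by AlphaScreen using anti-H3K9me1 antibody.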
L3MBTL1 block: qHTS Assay for the Inhibitors of L3MBTL1; Potency, µM (top dose mostly 57.1 µM), for the others: top-dose activity, negative = inhibition, most hits filed as inhibitors; AlphaScreen L3MBTL1–H3K9me1 peptide binding; Lethal(3)malignant brain tumor-like protein 1 (Homo sapiens), Q9Y468; 230,000 tested, 0.66% active; note: potency is the fitted concentration of half-maximal effect; % is set by controls: 0 for no effect and ±100 for the full control effect; nearly all actives have a fitted effect of over 60% in size
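L3MBTL1 (50 nM) pre-complexed 30 min with biotinylated H3(1-15)K9me1 peptide (75 nM), then compounds added for 30 min at room temperature; AlphaScreen streptavidin donor/nickel chelate acceptor beads (10 ug/mL final) read after 30 min dark incubation.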
BAZ2B inh: qHTS Assay for Inhibitors of BAZ2B. Bromodomain adjacent to zinc finger domain protein 2B (Homo sapiens), Q9UIF8. AlphaScreen BAZ2B-H3K14Ac peptide displacement. Potency, µM (highest dose often 114 µM), for the others: top-dose activity change, negative = inhibition, most hits filed as inhibitors. 360,000 tested, 4.4% active. AID 504333, 2011; note: potency is the fitted concentration of half-maximal effect; % is set by controls: 0 for no effect and ±100 for the full control effect; nearly all actives have a fitted effect of over 60% in size
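Protein-peptide AlphaScreen: BAZ2B 50 nM, b-H3K14Ac 50 nM, 1x PBS pH 7.4 + 0.01% Tween-20. Preincubation 30 min RT; cpd 30 min RT (top 110 uM); beads 20 min RT, light-protected.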
JMJD2A Tudor: qHTS Assay for Inhibitors of JMJD2A-Tudor Domain. Lysine-specific demethylase 4A (Homo sapiens), O75164. AlphaScreen JMJD2A-Tudor / H3K4me3 peptide binding. Potency, µM (highest dose often 114 µM), for inactives: top-dose activity change, negative = inhibition, actives largely listed as inhibitors. 390,000 tested, 4.4% active; note: potency is the fitted concentration of half-maximal effect; % is set by controls: 0 for no effect and ±100 for the full control effect; nearly all actives have a fitted effect of over 50% in size
PI5P4Ka inh: qHTS for Inhibitors of phosphatidylinositol 5-phosphate 4-kinase (PI5P4K) | 330,000 tested, 1.2% active | max response, % | AID 652105, 2013 | Phosphatidylinositol 5-phosphate 4-kinase type-2 alpha (Homo sapiens), P48426 | PI5P4Kalpha enzyme, ADP-Glo luminescence, 60 min; hits give low values; active = max response of -50% or lower; inconclusive = between -30% and -50%; inactive = -30% or higher; note: value at the top dose of about 77 µM; % is set by controls: 0 for no effect and ±100 for the full control effect
Target sequence (P48426 whole entry, looked up): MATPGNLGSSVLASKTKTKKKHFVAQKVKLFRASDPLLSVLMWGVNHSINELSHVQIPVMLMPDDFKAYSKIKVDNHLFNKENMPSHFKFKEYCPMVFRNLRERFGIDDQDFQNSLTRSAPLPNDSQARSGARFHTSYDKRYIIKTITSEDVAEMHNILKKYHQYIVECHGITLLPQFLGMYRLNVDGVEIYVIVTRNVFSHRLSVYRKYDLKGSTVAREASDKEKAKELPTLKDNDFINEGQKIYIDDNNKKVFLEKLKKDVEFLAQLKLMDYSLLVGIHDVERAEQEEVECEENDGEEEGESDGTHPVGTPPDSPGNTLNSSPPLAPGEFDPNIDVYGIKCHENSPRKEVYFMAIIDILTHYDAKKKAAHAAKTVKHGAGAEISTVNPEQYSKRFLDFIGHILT
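Reactions run in 0.038 M HEPES pH 7.4, 0.28 mM EGTA, 0.1% CHAPS and 5% DMSO, with PI5P4Kalpha, substrate, compound and 5 microM ATP final, one hour at room temperature. Readout is ADP-Glo luminescence.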
HP1b binding inh: HTS for Inhibitors of HP1-beta Chromodomain Interactions with Methylated Histone Tails. AlphaScreen HP1-beta / biotin-H3K9me3 peptide binding. Potency, µM (highest dose often 114 µM), without a hit: at the top dose activity change, negative = inhibition, most hits filed as inhibitors. 390,000 tested, 0.56% active. Chromobox protein homolog 1 (Homo sapiens), P83916. AID 540317, 2011; note: potency is the fitted concentration of half-maximal effect; nearly all actives have a fitted effect of over 70% in size
Target sequence (P83916 whole entry, looked up): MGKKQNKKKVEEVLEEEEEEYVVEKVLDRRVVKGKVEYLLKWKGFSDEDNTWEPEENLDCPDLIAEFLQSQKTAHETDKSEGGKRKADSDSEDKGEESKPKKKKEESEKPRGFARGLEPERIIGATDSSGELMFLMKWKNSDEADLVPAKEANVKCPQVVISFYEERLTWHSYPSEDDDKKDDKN
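HP1-beta protein (50 nM final) preincubated 30 min at room temperature with biotinylated H3(1-18)K9me3 peptide (50 nM) in PBS pH 7.4, 0.01% Tween-20, then compound added for 30 min. AlphaScreen streptavidin donor/nickel chelate acceptor beads (10 ug/mL final), 30 min dark, luminescence read.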
An asterisk follows results filed as active; ? = inconclusive; · = not tested or not shown; ! = a repeat was not active; [ ] = another dose, or the depositor's remark. Unless noted, calls come from the whole dose curve; as a rule, active = well fitted inhibition curve with a large enough effect; inconclusive = small, poorly fitted or top-dose-only effect; inactive = no such curve, though single readings can be large or run the other way.

SMILES	G9a block	L3MBTL1 block	BAZ2B inh	JMJD2A Tudor	PI5P4Ka inh	HP1b binding inh
COc1ccccc1C(=O)Nc1ccc2c(c1)CC1(C(=O)N(C)C(=O)N(C)C1=O)C1CCCN21 (stereo unspecified)	31.6µM*	·	-20.3%	-31.0%	-2.0	8.4%[57 µM]
O=C1NC(=O)N(c2ccccc2F)C(=O)/C1=C/c1cn(CC(=O)N2CCOCC2)c2ccccc12	15.8µM*	·	-0.5%	-0.4%	-2.6	39.5%
COc1cc2c(cc1O)C[C@H]1c3c(cc(O)c(OC)c3-2)CCN1C	-5.1%[59 µM]	-7.3%	1.3%	-17.3%	1.8	14.9%
O=c1c2ccccc2nc(CSc2ncnc3nc[nH]c23)n1-c1ccccc1Cl	?	-22.7%	-6.4%	?	-21.4	15.2%
O=C(c1ccncc1)N1CCC[C@@]2(CCN(Cc3nccs3)C2)C1	-2.1%[12.7 µM]	·	·	·	·	·
COc1ccc(OC)c(N2C(=O)NC(=O)/C(=C\c3ccc([N+](=O)[O-])s3)C2=O)c1	8.91µM*	10µM*	28.2µM*	28.2µM*	-61.2*	25.1µM*
O=[N+]([O-])c1ccc(N2CCCCCC2)c2ncccc12	25.1µM*	?	14.1µM*	15.8µM*	4.7	?
CCN(CC)c1ccc(N=Cc2c(O)n(-c3ccc(Cl)cc3)c(=O)[nH]c2=O)cc1	·	-3.5%	-2.9%	-12.5%	-9.9	66.3%
CN(C)[C@@H]1C(=O)C(C(N)=O)=C(O)[C@]2(O)C(=O)C3=C(O)c4c(O)cccc4[C@@](C)(O)[C@H]3[C@H](O)[C@@H]12	5.01µM*	·	·	·	·	·
CCC(C)n1c(O)c(/C=N/NC(=O)c2ccncc2)c(=O)[nH]c1=S (stereo unspecified)	22.0%[59 µM]	-9.0%	56.2µM*	?	?	48.3%
NC(Cn1ccc(=O)[nH]c1=O)C(=O)O (stereo unspecified)	11.0%[12.7 µM]	·	·	·	·	·
CCOc1ccc(NC(=O)CSc2oc(-c3ccccc3)nc2S(=O)(=O)c2ccc(Cl)cc2)cc1	-31.7%[59 µM]	·	-3.0%	-7.5%	·	47.2%
CCCCCSc1cc(O)c(C(CNC)C(C)C)cc1OC (stereo unspecified)	11.2µM*	-8.4%	?	?	6.2	8.6%
CC(=O)N1N=C(c2c(O)n(C)c(=O)n(C)c2=O)CC1c1ccccc1 (stereo unspecified)	39.8µM*	3.6%	-21.9%	-29.2%	-0.3	54.7%
O=C(Nc1ccc(Br)cc1C(=O)c1ccccc1Cl)c1ccccc1F	-6.7%[59 µM]	·	-2.4%	-2.3%	·	35.0%
CN(C)[C@@H]1C(=O)C(C(N)=O)=C(O)[C@@]2(O)C(=O)C3=C(O)c4c(O)cccc4[C@@](C)(O)C3[C@H](O)C12 (stereo partly specified)	4.47µM*	3.16µM*	6.31µM*	3.16µM*	-87.7*!	14.1µM*!
Cc1ccc(-n2nc3c(=O)n(CC(=O)Nc4ccccc4F)nc(C)c3c2C)c(C)c1	-5.1%[59 µM]	·	-1.6%	-15.1%	·	40.4%
CC(C)c1ccc(-n2c(O)c(/C=N/NC(=O)c3ccccc3O)c(=O)[nH]c2=S)cc1	·	-41.7%	50.1µM*	79.4µM*	-64.8*	20.5%
Cn1cccc1/C=C1\C(=O)NC(=O)N(Cc2ccccc2)C1=O	?	·	50.1µM*	?	-57.7*	?
Cc1ccc(N)c(C)c1	-4.8%[0.501 µM]	-4.7%	5.5%	-12.4%	3.1	41.3%
Cn1c(O)c(C(c2ccccn2)c2c(O)n(C)c(=S)[nH]c2=O)c(=O)[nH]c1=S	21.9%[0.0925 µM]	2.9%	50.1µM*	79.4µM*	-12.6	35.3%
O=C1NC(=O)C(=Cc2cccs2)C(=O)N1	·	·	·	0.0%	-18.8	15.4%[57 µM]
COc1ccc(CN2C(=O)NC(=O)/C(=C/c3cc(OC)c(OC)c(OC)c3)C2=O)cc1	44.7µM*	·	-12.9%	-10.7%	-50.7*	3.6%
O=c1c2ccccc2nc(/C=C/c2ccccc2)n1-c1ccc(O)cc1	5.4%	·	-21.2%	-22.4%	-2.6	1.3%
CC(Cc1ccccc1)NC(=O)c1ccc(N)cc1 (stereo unspecified)	50.5%[59 µM]	-5.3%	-4.6%	-11.7%	-6.1	8.2%
SMILES	G9a block	L3MBTL1 block	BAZ2B inh	JMJD2A Tudor	PI5P4Ka inh	HP1b binding inh
C=CCN1C(=O)NC(=O)/C(=C/c2ccc(N(C)C)c(Br)c2)C1=O	15.8µM*	-10.6%	-33.2%	-11.7%	-59.2*	33.4%
CCC(C)c1ccc(N2C(=O)NC(=O)/C(=C/c3cccn3CCOc3ccc(C)cc3)C2=O)cc1 (stereo unspecified)	26.8%[59 µM]	5.4%	-9.4%	-25.4%	-58.0*	22.7%
CCCCCCNC(=O)N[C@H](Cc1ccc(O)cc1)C(=O)NCCC[C@H]1CN2C(=NC[C@H]2CCC)N1CC1CCC1	0.3%[12.7 µM]	·	79.4µM*	·	·	·
COC(=O)Cn1cc(/C=C2\C(=O)NC(=O)N(c3ccccc3)C2=O)c2ccccc21	-4.9%	-5.4%	-4.4%	-24.7%	-8.9	31.0%
CCn1c(O)c(/C=N/NC(=O)c2ccncc2)c(=O)[nH]c1=S	-22.4%[59 µM]	?	35.5µM*	70.8µM*	-26.5	47.7%
Cc1cc(/C=C2/C(=O)NC(=O)N(Cc3ccco3)C2=O)c(C)n1-c1ccccc1O	·	-14.8%	35.5µM*	?	?	-8.2%
Cc1ccccc1N1C(=O)NC(=O)/C(=C\c2cc(Br)c(N3CCOCC3)o2)C1=O	?	?	?	-27.2%	-75.0*	?
CN(C)/C=c1\sc2c(C#N)cc(C(=O)c3ccc(Br)cc3)n2c1=O	5.5%[12.7 µM]	-3.3%[11.4 µM]	10.4%	-0.8%[11.4 µM]	-17.0	52.0%
CCN(CC)C(=O)c1ccc2c(c1)C1C(Cl)C(Sc3ccccc3[N+](=O)[O-])CC1C(C(=O)O)N2 (stereo unspecified)	7.94µM*	14.1µM*	20µM*	?	-59.5*	11.2µM*
N[C@H]1C[C@H]1c1ccccc1	-42.9%[12.7 µM]	·	·	·	·	·
Cc1ccc(NP(=O)(c2ccccc2)c2nc3ccccc3s2)cc1 (stereo unspecified)	25.1µM*	·	-22.5%	-15.8%	-0.2	10.4%
CCN1C(=O)C(=Cc2cc(C)n(C3CC3)c2C)C(=O)N(CC)C1=S	50.1µM*	-12.7%	-0.6%	-21.9%	-7.5	27.0%
CCn1c(O)c(/C=N/NC(=O)c2ccccc2)c(=O)n(CC)c1=S	·	·	?	-24.5%	1.4	26.0%
CN1CCC(O)(c2ccc(Cl)cc2)C(C(=O)c2ccc(Cl)cc2)C1 (stereo unspecified)	10µM*	-8.3%	-7.8%	-20.5%	-1.6	33.9%
Cc1ccc(/C=C2/C(=O)NC(=O)N(C)C2=O)cc1	-26.5%[59 µM]	3.3%	-33.3%	-14.4%	-2.0	20.3%
CCc1ccc(-n2c(O)c(/C=N/NC(=O)c3ccncc3)c(=O)[nH]c2=O)cc1	8.3%	-24.3%	56.2µM*	?	-28.0	19.4%
Cc1cc(/C=C2\C(=O)NC(=S)N(C)C2=O)c(C)n1C1CCCCC1	?	-8.4%	-20.7%	-15.2%	1.3	21.1%
